Here are results for 29 compounds from PubChem BioAssay (NCATS).

Experiment [1] addresses Ubiquitin carboxyl-terminal hydrolase 1 (Homo sapiens) (UniProt O94782). As to the kind of experiment: Inhibitors of USP1/UAF1: Pilot qHTS (AID 504865). Note: nearly all actives have a fitted effect of over 35% in size. Note: potency is the fitted concentration of half-maximal effect. Summed up: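 Kinetic fluorescence assay: 1nM USP1/UAF1, 15 min compound preincubation, then 150nM Ub-Rho; 480/540 nm.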
Another experiment concerns GB4. As to the kind of experiment: qHTS profiling for inhibitors of Plasmodium falciparum proliferation (AID 504749). Note: nearly all actives have a fitted effect of over 60% in size. Note: potency is the fitted concentration of half-maximal effect. Conditions: P. falciparum in erythrocytes, SYBR Green DNA, 72 h; series mostly up to 28.7 µM. The method in brief:
(§1)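 SYBR Green fluorescence of parasite DNA, read after lysis and overnight dark incubation, measured growth over 72 h in erythrocyte culture at 0.3% parasitemia and 2.5% hematocrit. Data normalised to DMSO and 0.29 uM artemisinin, with plate-drift correction.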
For orientation: Quantitative high-throughput screening tests each substance at several concentrations.

Experiment [2] is described as follows: S16 Schwann cell PMP22 intronic element firefly luciferase assay (AID 624032). Note: nearly all actives have a fitted effect of over 30% in size. Note: potency is the fitted concentration of half-maximal effect. The method in brief: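 Luciferase reporter of PMP22 intronic-element expression in stably transfected S16 rat Schwann cells, read by ONE-Glo luminescence after 24 h compound exposure at 37 C. Activity scaled between DMSO (0%) and positive-control PTC124; concentration-effect curves quality-classified.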

For another experiment, the system named is DIV14. As to the kind of experiment: qHTS profiling for inhibitors of Plasmodium falciparum proliferation (AID 504749). Note: nearly all actives have a fitted effect of over 60% in size. Note: potency is the fitted concentration of half-maximal effect. Conditions: P. falciparum in erythrocytes, SYBR Green DNA, 72 h; series mostly up to 28.7 µM. The method in brief: as §1
A further experiment relates to ICS. Described as above. The settings on record: P. falciparum in erythrocytes, SYBR Green DNA, 72 h; series mostly up to 28.7 µM. Summed up: as §1
The next experiment concerns W2. The description is as above. Conditions: P. falciparum in erythrocytes, SYBR Green DNA, 72 h; series mostly up to 28.7 µM. The method in brief:
as §1

Experiment [3] addresses Cytochrome P450 3A4 (Homo sapiens) (UniProt P08684). The experiment in a line: qHTS Assay for Inhibitors and Substrates of Cytochrome P450 3A4 (AID 884). Note: nearly all actives have a fitted effect of over 50% in size. Summed up: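 Luminescent readout of luciferin produced by CYP3A4 (20 nM) dealkylation of Luciferin-PPXE, 25 uM (its KM). NADPH-driven reaction ran 60 min at RT after 10 min compound preincubation; data scaled to 57 uM ketoconazole as 100% inhibition.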

The nature of experiment [4]: Confirmation and Secondary Assay for Modulators of Hemoglobin Beta Chain Splicing at IVS2 654 locus (AID 910).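 Note: HeLa cells stably carrying EGFP split by mutant beta-globin IVS2-654 intron; per-well total GFP intensity by laser scanning cytometry after 2-day treatment.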 The method in brief: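 Readout: per-well total peak green fluorescence (488 nm ex, 500–520 nm em) from objects 5–250 µm, reflecting correct splicing of an EGFP-654 reporter. Compounds were applied for 2 days at 37 °C to overnight-plated HeLa EGFP-654 cells; controls were DMSO and 500 nM IVS2-654 PNA.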

Experiment [5] deals with Mitogen-activated protein kinase 10 (Mus musculus) (UniProt Q61831). The experiment in a line: JNK3 AlphaScreen Assay (AID 530; active = well fitted curve in either direction with a large enough effect, not every such curve was filed as active;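 note: kinase came from lysate of stimulated human HepG2 cells; signal reports phosphorylation of biotinylated GST-cJun 1-79 at Ser73 with 10 µM ATP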). Summed up: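 qHTS titrations with 15 min compound pre-incubation before adding ATP (10 uM final). Read-out: AlphaScreen of Ser73-phosphorylated biotin-GST-cJun using HepG2 lysate JNK3 activated by IL-1β and TNFα.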
On the technique in general: Alpha assays give light when donor and acceptor beads are brought close together.

In experiment [6] the target is DNA dC->dU-editing enzyme APOBEC-3G (Homo sapiens) (UniProt Q9HC16). The experiment in a line: qHTS for inhibitors of Vif-A3G interactions: Validation (AID 588379). The method in brief: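 Yellow fluorescence (Ex 488, Em 500-530) of Vif-coexpressing HeLa A3G-eYFP cells, scanned by Acumen cytometer, reports blocked A3G degradation. Cells plated at 700/well overnight at 37 deg C before compound addition, then a further overnight compound incubation at 37 deg C.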

Experiment [7] is described as follows: qHTS for Inhibitors of Plasmodium falciparum (DD2) proliferation (AID 504314).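 Note: parasite DNA measured by SYBR Green fluorescence after red cell lysis.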 Summed up: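 SYBR Green growth assay: 72 h compound exposure of infected red cells (2.5% hematocrit, 0.3% parasitemia), then lysis and overnight dye staining, fluorescence 485/535 nm. Values scaled between DMSO and 0.29 uM artemisinin controls.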
Experiment [8] is described as follows: qHTS for Inhibitors of Plasmodium falciparum (GB4) proliferation (AID 504315). Note: potency is the fitted concentration of half-maximal effect; nearly all actives have a fitted effect of over 50% in size. The method in brief: (§2)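 Parasite growth measured as SYBR Green DNA fluorescence (ex 485, em 535 nm) after overnight lysis following 72 h culture at 37 °C, 0.3% parasitemia, 2.5% hematocrit. Values normalized against DMSO and 0.29 uM artemisinin controls, with plate-stack correction.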

Experiment [9] in a line: qHTS for Inhibitors of Plasmodium falciparum (7G8) proliferation (AID 504316). Note: potency is the fitted concentration of half-maximal effect; nearly all actives have a fitted effect of over 65% in size. Summed up: as §2

SMILES strings stand for the structures. Results filed as inconclusive are left out. Activity calls are given as the source filed them. Unless noted, calls come from the whole dose curve; as a rule, active = well fitted curve in the direction sought with a large enough effect; inconclusive = small, poorly fitted or top-dose-only effect, or another doubt; inactive = no such curve, though single readings can be large; an effect the other way counts as inactive or inconclusive.

Ubiquitin carboxyl-terminal hydrolase 1 (Homo sapiens), sequence (O94782 whole entry, looked up): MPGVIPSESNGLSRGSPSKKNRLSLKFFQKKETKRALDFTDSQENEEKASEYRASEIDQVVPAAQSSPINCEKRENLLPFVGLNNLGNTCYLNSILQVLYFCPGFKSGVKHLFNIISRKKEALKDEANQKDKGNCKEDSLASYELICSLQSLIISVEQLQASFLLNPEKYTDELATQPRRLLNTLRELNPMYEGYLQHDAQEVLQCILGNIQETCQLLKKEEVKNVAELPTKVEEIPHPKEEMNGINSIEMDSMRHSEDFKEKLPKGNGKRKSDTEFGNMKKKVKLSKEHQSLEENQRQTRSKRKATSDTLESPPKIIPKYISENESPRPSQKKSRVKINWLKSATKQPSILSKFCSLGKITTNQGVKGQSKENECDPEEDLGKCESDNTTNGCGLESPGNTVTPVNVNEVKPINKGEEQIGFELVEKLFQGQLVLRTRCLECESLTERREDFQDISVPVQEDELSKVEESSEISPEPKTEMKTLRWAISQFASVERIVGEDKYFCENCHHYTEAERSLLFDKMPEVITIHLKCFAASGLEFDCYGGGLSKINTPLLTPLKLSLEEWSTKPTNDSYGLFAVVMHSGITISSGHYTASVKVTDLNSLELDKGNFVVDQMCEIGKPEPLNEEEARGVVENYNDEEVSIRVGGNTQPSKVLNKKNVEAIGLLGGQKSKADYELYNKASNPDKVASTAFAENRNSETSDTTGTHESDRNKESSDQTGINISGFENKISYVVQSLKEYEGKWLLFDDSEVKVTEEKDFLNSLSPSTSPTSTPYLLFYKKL
Cytochrome P450 3A4 (Homo sapiens), sequence (P08684 whole entry, looked up): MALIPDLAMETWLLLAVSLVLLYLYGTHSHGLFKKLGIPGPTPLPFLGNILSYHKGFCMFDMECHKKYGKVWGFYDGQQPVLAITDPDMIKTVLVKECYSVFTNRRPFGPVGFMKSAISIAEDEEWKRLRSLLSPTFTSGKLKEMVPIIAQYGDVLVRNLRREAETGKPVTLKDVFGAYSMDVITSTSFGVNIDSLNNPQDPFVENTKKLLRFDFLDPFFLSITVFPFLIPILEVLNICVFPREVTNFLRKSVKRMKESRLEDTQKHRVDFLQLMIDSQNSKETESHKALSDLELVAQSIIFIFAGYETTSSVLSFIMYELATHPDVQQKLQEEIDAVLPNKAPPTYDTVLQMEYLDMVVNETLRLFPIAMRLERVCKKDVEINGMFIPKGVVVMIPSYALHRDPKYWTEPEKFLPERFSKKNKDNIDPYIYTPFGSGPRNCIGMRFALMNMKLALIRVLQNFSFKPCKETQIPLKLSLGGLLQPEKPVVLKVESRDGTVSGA
DNA dC->dU-editing enzyme APOBEC-3G (Homo sapiens), sequence (Q9HC16 whole entry, looked up): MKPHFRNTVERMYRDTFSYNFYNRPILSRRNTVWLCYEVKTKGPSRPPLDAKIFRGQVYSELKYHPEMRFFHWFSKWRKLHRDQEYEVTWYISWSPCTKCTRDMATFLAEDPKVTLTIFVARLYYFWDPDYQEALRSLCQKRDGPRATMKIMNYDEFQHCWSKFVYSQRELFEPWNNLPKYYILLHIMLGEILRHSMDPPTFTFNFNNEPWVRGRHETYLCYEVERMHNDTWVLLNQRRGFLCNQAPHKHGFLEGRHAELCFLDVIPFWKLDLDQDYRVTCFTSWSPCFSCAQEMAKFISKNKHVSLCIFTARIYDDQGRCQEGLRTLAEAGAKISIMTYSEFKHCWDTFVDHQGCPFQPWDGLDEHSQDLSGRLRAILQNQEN

Regarding `C[C@]12CCC(=O)C=C1[C@@H]1C[C@H]1[C@H]1[C@@H]3[C@@H]4C[C@H]4[C@@]4(CCC(=O)O4)[C@@]3(C)CC[C@@H]12`, the Potency result (in experiment [1]; with GB4) was “inactive” throughout.

For `CN(C)CC[C@@](O)(c1ccccc1)c1ccccc1Cl`, the Potency entry in experiment [1] and in [2] was “inactive” throughout. The Potency in the experiment on DIV14 is 6.75 µM (active); in the experiment on GB4, 7.57 µM (active); in the experiment on ICS, 4.47 µM (active); with W2 it was 1.2 µM (active).

For the compound `C/C(=C(/CCOC(=O)C(C)C)SS/C(CCOC(=O)C(C)C)=C(\C)N(C=O)Cc1cnc(C)nc1N)N(C=O)Cc1cnc(C)nc1N`, the Potency entry (in [1]; in the experiment with DIV14; in the experiment with ICS; in the experiment on W2) was “inactive” each time.

Take `CC1CN(c2c(F)c(N)c3c(=O)c(C(=O)O)cn(C4CC4)c3c2F)CC(C)N1` (stereo not drawn): the Potency result (in [1]; in experiment [2]; in the experiment with DIV14; in the experiment on GB4; in the experiment on ICS; in the experiment with W2) was “inactive” in each case.

For the compound `CC1(C)SC2[C@@H](N=CN3CCCCCC3)C(=O)N2[C@H]1C(=O)O` (stereo partly drawn), the Potency entry (in experiment [1]; in experiment [2]; in the experiment on GB4) was “inactive” in each case.

On to `O=C(O)C[CH2][Ge](=[O])[O][Ge](=[O])[CH2]CC(=O)O`, for which the Potency result (in [1]; in experiment [2]; in the experiment with DIV14; in the experiment on GB4; in the experiment with ICS; in the experiment with W2) was “inactive” in each case.

Consider `Cc1c(C)c2c(c(C)c1O)CCC(C)(CCCC(C)CCCC(C)CCCC(C)C)O2` (stereo not drawn), for which the Potency entry (in experiment [3]; in [4]; in experiment [2]; in the experiment with DIV14; in the experiment on GB4; in the experiment on W2) was “inactive” throughout.

Turning to `COC(=O)C1C2CC3c4[nH]c5cc(OC)ccc5c4CCN3CC2CC(OC)C1OC` (stereo not drawn), the Potency result (in [1]; in [2]; in the experiment with GB4; with ICS) was “inactive” in each case.

As for `CC1CCC(O)C/C1=C\C=C1/CCCC2(C)C1CCC2C(C)/C=C/C(C)C(C)C` (stereo not drawn), the Potency result in [2] is “inactive”. The Potency in the experiment on ICS is 11.2 µM (active).

Turning to `O=C1Oc2ccccc2C(=O)C1C(CC(O)c1ccc(-c2ccc(Br)cc2)cc1)c1ccccc1` (stereo not drawn), the Potency in experiment [1] is 50.1 µM (active); in experiment [2], 36.1 µM (active). For the same compound, the Potency entry with GB4 is “inactive”.

For `C#C[C@@]1(O)CC[C@@H]2[C@H]3CCC4=C/C(=N\O)CC[C@H]4[C@@H]3CC[C@]21CC`, the Potency result (in experiment [1]; in the experiment on DIV14) was “inactive” throughout.

For the compound `CCCSS/C(CCO)=C(/C)N(C=O)Cc1cnc(C)nc1N`, the Potency result (in experiment [1]; in the experiment on DIV14; in the experiment with W2) was “inactive” each time. For the same compound, the Potency in experiment [2] is 10.2 µM (active).

On to `OCC(O)C(O)C(O)C(O)CO` (stereo not drawn), for which the Potency entry (in experiment [1]; in [2]; with DIV14; in the experiment on GB4; in the experiment on ICS; with W2) was “inactive” throughout.

Take `NC(C(=O)O)C(O)c1ccc(O)c(O)c1` (stereo not drawn): the Potency in experiment [1] was 22.4 µM (active); in the experiment on ICS, 11.2 µM (active). Moreover, the Potency entry in [2] is “inactive”.

Regarding `CCCCC(=O)OC1CCC2C3CCc4cc(O)ccc4C3CC[C@]12C` (stereo partly drawn), the Potency entry (in experiment [4]; in the experiment with GB4) was “inactive” throughout.

For `CCC1OC(=O)C[C@H](O)C(C)[C@@H](O[C@@H]2OC(C)C(O)C(N(C)C)C2O)C(CCN2CC(C)CC(C)C2)CC(C)C(=O)/C=C/C(C)=C\[C@@H]1COC1OC(C)C(O)C(OC)C1OC` (stereo partly drawn), the Potency entry in experiment [3], in [4], in experiment [1] and in experiment [2] was “inactive” each time. For the same compound, the values for the Potency in the experiment with GB4, in the experiment on ICS and in the experiment with W2 were 7.57 µM (active), 10 µM (active) and 1.07 µM (active), respectively.

As for `CCOc1ccccc1O[C@@H](c1ccccc1)[C@@H]1CNCCO1`, the Potency result in experiment [5], in experiment [1] and in experiment [2] was “inactive” throughout. The compound was called inactive in experiment [6]. Further, the Potency in the experiment with DIV14 was 1.69 µM (active); in the experiment on ICS, 5.01 µM (active); in the experiment on W2 it was 2.69 µM (active).

Regarding `CNC1CCc2cc(OC)c(OC)c(OC)c2-c2ccc(OC)c(=O)cc21` (stereo not drawn), the Potency result (in experiment [1]; in the experiment on GB4) was “inactive” in each case.

Consider `CCN(CC)C(=O)[C@@]1(c2ccccc2)C[C@@H]1CN`, for which the Potency entry (in experiment [1]; in experiment [2]; in the experiment on GB4; in the experiment on ICS) was “inactive” throughout.

For `Nc1nc(Cl)nc2c1ncn2[C@@H]1O[C@H](CO)[C@H](O)C1F` (stereo partly drawn), the Potency entry (in [1]; with DIV14; with GB4; in the experiment with ICS; in the experiment with W2) was “inactive” throughout. In addition, in experiment [2], the Potency is 0.907 µM (active).

As to `CC(=O)O[C@]1(C(C)=O)CCC2C3CCC4=CC(=O)CCC4(C)C3(F)C(O)CC21C` (stereo partly drawn), the Potency result (in [1]; in experiment [2]; in the experiment with DIV14; in the experiment with GB4) was “inactive” each time.

Regarding `C=C1C(n2cnc3c(=O)[nH]c(N)nc32)C[C@H](O)[C@H]1CO` (stereo partly drawn), the Potency entry in [1] and in experiment [2] was “inactive” each time.

As for `Cn1cc(C(=O)[C@@H]2CCc3[nH]cnc3C2)c2ccccc21`, the Potency entry (in experiment [1]; in experiment [2]; in the experiment with DIV14; with GB4; in the experiment with ICS; with W2) was “inactive” throughout.

Turning to `CC1(C)O[C@@H]2C[C@H]3[C@@H]4CCC5=CC(=O)C=C[C@]5(C)[C@H]4C(O)C[C@]3(C)[C@]2(C(=O)CO)O1` (stereo partly drawn), the Potency entry (in experiment [1]; in experiment [2]; in the experiment on DIV14) was “inactive” throughout.

Turning to `CCC1OC(=O)C[C@@H](O)[C@H](C)[C@@H](OC2OC(C)CC(N(C)C)C2O)[C@@H](CC=O)C[C@@H](C)C(=O)/C=C/[C@]2(C)OC2C1C` (stereo partly drawn), in experiment [1], the Potency result is “inactive”. Further, the figures for the Potency in the experiment with ICS and with W2 were 4.47 µM (active) and 1.2 µM (active), respectively.

Turning to `CC[C@H]1OC(=O)[C@H](C)C(=O)[C@H](C)[C@@H](OC2O[C@H](C)C[C@H](N(C)C)[C@@H]2O)[C@@](C)(OC)C[C@@H](C)C(=O)[C@@H](C)C2N(CCCCn3cnc(-c4cccnc4)c3)C(=O)O[C@@]21C` (stereo partly drawn), the Potency is 12 µM (active) in the experiment with DIV14 and 10 µM (active) with ICS.

Turning to `COC(=O)C1=C(C(=O)OC)[C@@H]2N(C)c3ccccc3[C@@]23C[C@@H](C(=O)OC)N(S(=O)(=O)c2ccc(Br)cc2)C3=N1`, the Potency entry in experiment [7] is “inactive”. Further, the Potency was 2.13 µM (active) in experiment [8] and 1.69 µM (active) in experiment [9].

On to `CC#CCN1c2ccccc2[C@]23C[C@@H](C(=O)OC)N(S(=O)(=O)c4ccc(OC)cc4)C2=NC(C(=O)OC)=C(C(=O)OC)[C@H]13`, for which, in [7], the Potency result is “inactive”. In experiment [8], the Potency is 2.13 µM (active).

With `O=C(NC(CO)C(O)c1ccc([N+](=O)[O-])cc1)C(Cl)Cl` (stereo not drawn), the Potency result in [4], in experiment [1] and in experiment [2] was “inactive” each time.
